{
  "source": "PubChem BioAssay (NCI)",
  "note": "Compounds without any hit were thinned out: in the full panel of roughly 83,000, 20% have a hit.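 The test compound was applied at a single concentration to cells in 96-well plates for 48 hours, and percent growth was recorded.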 Calls of active or inactive are those of the source. The calls were made as follows: active = growth percent below 10; inactive = the rest.",
  "data": [
    {"tested_on": "SF-268 CNS", "assay": "NCI-60 one-dose screen, 48 h (100 = growth as untreated, 0 = no growth, -100 = all killed)", "conditions": "10 µM unless noted", "values": [
      {"smiles": "CO[C@H]1CC(c2ccc[nH]2)=N[C@]12O[C@@H](C)C[C@@H]1CCCCCCCc3ccc([nH]3)[C@H]12", "growth": "48.6% (inactive)"},
      {"smiles": "COc1ccc2c(O)cc3c(c2c1)[C@H](CCl)CN3C(=O)c1cc2cc(NC(=O)CCN3CCOCC3)ccc2[se]1", "growth": "-42.7% (active)"},
      {"smiles": "O=c1c(/C=C/c2c(O)ccc3ccccc23)nnc2sc(-c3cccc([N+](=O)[O-])c3)nn12", "growth": "40.4% (inactive)"},
      {"smiles": "CC1(C)CCC[C@]23C(=O)O[C@](O)(C(=O)C4=C[C@@](C)(/C=C/CCCc5ccc6ccc7cccc8ccc5c6c78)CC[C@@]42O)[C@@H]13", "growth": "-45.3% (active)"},
      {"smiles": "CCOC(=O)CC1C(CNC(=O)NC)OC(n2cnc3c(NC(=O)Nc4ccccc4)ncnc32)C1O[Si](C)(C)C(C)(C)C", "note": "(configuration not stated)", "growth": "58.6% (inactive)"},
      {"smiles": "COc1ccc(-c2ccc(-c3ccc(C(=N)N)nc3)s2)cc1", "growth": "-65.4% (active)"},
      {"smiles": "COc1ccc(Cn2cc3c(c2)-c2oncc2CC3)cc1", "growth": "136% (inactive)"},
      {"smiles": "O=[N+]([O-])c1ccc(Oc2cccc3c(Oc4ccc([N+](=O)[O-])cc4[N+](=O)[O-])cccc23)c([N+](=O)[O-])c1", "growth": "85% (inactive)"},
      {"smiles": "CCCCCN(CCCCC)CC(O)c1c(Cl)ccc2ccccc12", "note": "(configuration not stated)", "growth": "84.7% (inactive)"},
      {"smiles": "Cn1cc(-c2csc(-c3cn(C)c4ccc(F)cc34)n2)c2cnccc21", "growth": "-60.3% (active)"},
      {"smiles": "CNC1=C([N+](=O)[O-])C(c2ccc(OC)cc2)C(C#N)=C(c2ccc[nH]2)O1", "note": "(configuration not stated)", "growth": "103% (inactive)"},
      {"smiles": "Cc1cc(C(=O)Nc2cc(Nc3ncccc3-c3ncnc4nc[nH]c34)ccc2F)cc(C(C)(C)C#N)c1", "growth": "64.7% (inactive)"}
    ]}
  ]
}
